Growth data for three molecules are collected here from PubChem BioAssay (NCI).

The test relates to MDA-MB-468 breast. In words: NCI-60 one-dose screen, 48 h (100 = growth as untreated, 0 = no growth, -100 = all killed). The conditions noted are these: 10 µM unless noted.

Structures are written as SMILES. Compounds without any hit were thinned out: in the full panel of roughly 83,000, 20% have a hit.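 Results are percent growth after 48 hours of single-concentration exposure. 100 means growth as in untreated cells, lower positive values show inhibition; negative values down to -100 show cell death.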 Unmarked numbers belong to inactive results. How the source made its calls: active means growth percent below 10; inactive means the rest.

As for `O=C(Nc1ccncc1)C(=O)c1cn(S(=O)(=O)c2ccc(Cl)cc2)c2ccccc12`, the growth is 19.7%.
To `Cc1ccc(O)c(Cc2ccccc2)c1` belongs 101%.
As for `O=C1c2ccccc2NC(c2cn(-c3ccccc3)nc2-c2cccs2)N1Cc1ccccc1` (stereo not drawn), the figure is 95.4%.
